Compound activity deposited in PubChem by National Center for Advancing Translational Sciences (NCATS).
The list is not random: actives were taken first. Their share in the collection is about 5.9%.
RORgamma inh: qHTS for inhibitors of ROR gamma transcriptional activity; Nuclear receptor ROR-gamma (Mus musculus), P51450; Drosophila S2 Gal4-RORgamma UAS-luciferase reporter, 20 h; Potency, µM (titrated, usually from 53.6 µM), inactives show top-dose activity change, negative = inhibition, most hits filed as inhibitors; 310,000 compounds, 5.4% hits; further: potency means the concentration at half of the fitted maximal effect; nearly all actives have a fitted effect of over 60% in size
Target sequence (P51450 whole entry, looked up, the tested form may be a part): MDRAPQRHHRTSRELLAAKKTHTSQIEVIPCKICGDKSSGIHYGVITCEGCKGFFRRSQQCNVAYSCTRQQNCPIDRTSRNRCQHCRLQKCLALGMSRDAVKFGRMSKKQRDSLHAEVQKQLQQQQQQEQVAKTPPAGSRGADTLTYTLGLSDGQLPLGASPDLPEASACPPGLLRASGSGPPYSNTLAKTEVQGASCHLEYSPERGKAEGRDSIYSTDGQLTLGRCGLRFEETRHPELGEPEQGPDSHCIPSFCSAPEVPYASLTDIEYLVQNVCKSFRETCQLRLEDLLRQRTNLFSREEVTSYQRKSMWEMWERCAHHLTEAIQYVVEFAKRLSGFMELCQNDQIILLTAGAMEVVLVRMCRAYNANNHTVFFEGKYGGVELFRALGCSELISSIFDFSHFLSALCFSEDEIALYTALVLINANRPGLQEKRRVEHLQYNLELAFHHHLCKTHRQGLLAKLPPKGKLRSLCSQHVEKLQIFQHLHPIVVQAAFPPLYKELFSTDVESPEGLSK
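Drosophila Schneider cells stably carrying a metallothionein-driven Gal4 DBD–ROR gamma fusion and a UAS-Photinus luciferase reporter were exposed to compound for 1 hr, then induced with copper sulfate (700 uM final) for 20 hr at ambient temperature before luminescence reading.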
FBPA coupling cs: qHTS Assay for Inhibitors of Fructose-1,6-bisphosphate Aldolase from Giardia Lamblia: Coupling assay counterscreen | activity change, negative = inhibition, % at 58.2 µM, hits read low | coupling enzyme system counterscreen, AmpLite Red fluorescence | 290,000 compounds, 0.67% hits | AID 2472, 2010; in the data active means activity change below about -30%
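Activity here indicates interference with the coupling reaction, not aldolase inhibition. Compounds at 57.5 uM final met coupling enzymes for 10 min at RT; substrate and AmpLite Red detection followed, with a 525/598 nm fluorescence read after 20 min.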
TrxR1 substrate: qHTS Assay for Substrates of Mammalian Selenoprotein Thioredoxin Reductase 1 (TrxR1): qHTS. purified TrxR1 substrate turnover, NADPH consumption readout. Potency, µM (highest dose often 114 µM), for the others: at the highest dose activity change, negative = substrate turnover. AID 588456, 2011. 390,000 compounds, 0.01% hits; further: potency means the concentration at half of the fitted maximal effect; nearly all actives have a fitted effect of over 50% in size
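Rat TrxR1, dispensed at 90 nM, was prereduced with 400 uM NADPH (final) for 5 min at ~22 deg C, then incubated with compound 15 min before 400 uM selenite. A first-read NADPH fluorescence drop versus no-compound background flagged substrates.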
GALK inh: qHTS Assay for Inhibitors of Human Galactokinase (GALK); Purified GALK, Kinase-Glo residual ATP luminescence; 270,000 compounds, 0.007% hits; AID 1868, 2009; Potency, µM (doses to about 57.5 µM), for inactives: top-dose activity change, negative = inhibition, most hits filed as inhibitors; further: potency means the concentration at half of the fitted maximal effect
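ATP-depletion format; final 35 uM ATP, 100 uM D-galactose, 5 nM enzyme; pH 8.0 HEPES/Mg2+ buffer; 60 min RT; luminescence read 10 min after detection reagent.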
Gal4-VP16 FLuc: VP16 counterscreen qHTS for inhibitors of ROR gamma transcriptional activity | Drosophila S2 Gal4-VP16 UAS-luciferase, luminescence, 20 h | Potency, µM (highest dose often 53.6 µM), without a hit: at the highest dose activity, negative = inhibition, actives largely listed as inhibitors | 310,000 compounds, 3.5% hits;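 further: Gal4-VP16 expression switched on by copper sulfate through the metallothionein promoter; potency means the concentration at half of the fitted maximal effect; nearly all actives have a fitted effect of over 50% in size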
rTrxR1 inhibitor: qHTS Assay for Inhibitors of Mammalian Selenoprotein Thioredoxin Reductase 1 (TrxR1): qHTS. AID 588453, 2011. 390,000 compounds, 1% hits. recombinant rTrxR1, NADPH fluorescence consumption, selenite substrate. Potency, µM (highest dose often 114 µM), without a hit: at the top dose activity change, negative = inhibition, hits mostly inhibitors; further: potency means the concentration at half of the fitted maximal effect; nearly all actives have a fitted effect of over 65% in size
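Rat TrxR1 (90 nM in the dispensed reagent) was pre-reduced with 400 uM NADPH for 5 min at room temperature, then incubated with compound for 15 min. After 400 uM selenite was added, NADPH fluorescence (Ex 340/Em 450 nm) was followed for 8 min.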
* = called active by the depositor; [ ] = remark or other dose. Unless noted, the call rests on the fitted dose curve; in most records, active means well fitted curve in the direction sought with a large enough effect; inconclusive means small, poorly fitted or top-dose-only effect, or another doubt; inactive means no such curve, though single readings can be large; an effect the other way counts as inactive or inconclusive. On the % scale 0 is the no-effect control and ±100 the full control effect.

How did O=C(Nc1nccs1)c1ccc2ccccc2n1 do in these assays?
RORgamma inh: 7.1µM*; FBPA coupling cs: 0; TrxR1 substrate: -4%; GALK inh: 6%; Gal4-VP16 FLuc: inconclusive; rTrxR1 inhibitor: 3%

Results for Cc1cccc(-c2nc3c(c(SCC(=O)N4CCCC4)n2)COC(C)(C)C3)c1 ?
RORgamma inh: -3%; FBPA coupling cs: 3; TrxR1 substrate: 3%; GALK inh: -1%; Gal4-VP16 FLuc: 0%; rTrxR1 inhibitor: 28%

Results for COc1ccc(CCCO[C@@H](Cn2ccnc2)c2ccc(OC)cc2)cc1 ?
RORgamma inh: 8.9µM*; FBPA coupling cs: 2; Gal4-VP16 FLuc: 32µM*

How did CC(=O)N1CCCC(C(=O)c2ccc3c4c(cccc24)CC3)C1 (stereo not given) do in these assays?
RORgamma inh: 7%; FBPA coupling cs: -6; TrxR1 substrate: 24%; GALK inh: 5%; Gal4-VP16 FLuc: -9%; rTrxR1 inhibitor: 8%

How did O=C(NC(=S)Nc1ccc2c(c1)OCO2)c1ccccc1 do in these assays?
RORgamma inh: 4.5µM*; FBPA coupling cs: 1; TrxR1 substrate: 10%; GALK inh: -3%; Gal4-VP16 FLuc: inconclusive; rTrxR1 inhibitor: inconclusive

How did CSCc1cc(N2CCCC2)nc(-c2ccccc2)n1 do in these assays?
RORgamma inh: inconclusive; FBPA coupling cs: -1; TrxR1 substrate: -3%[57.1 µM]; GALK inh: 0%; Gal4-VP16 FLuc: 10%; rTrxR1 inhibitor: -14%[57.1 µM]

How did CC(=O)Nc1ccc(/C(C)=N/NC(=O)c2ccccc2Cl)cc1 do in these assays?
RORgamma inh: 16%; FBPA coupling cs: -1; TrxR1 substrate: -16%; GALK inh: -3%; Gal4-VP16 FLuc: 1%; rTrxR1 inhibitor: -15%

How did CCCCC(=O)NC(c1ccc(Cl)cc1)c1ccc2cccnc2c1O (stereo not given) do in these assays?
TrxR1 substrate: 0%; rTrxR1 inhibitor: 13%

What do the screens show for `CN(C)CCCN(C(=O)c1ccc(S(=O)(=O)N2CCc3ccccc3C2)cc1)c1nc2c(F)cccc2s1`?
RORgamma inh: 4.5µM*; FBPA coupling cs: -1; TrxR1 substrate: -7%; GALK inh: 0%; Gal4-VP16 FLuc: -24%; rTrxR1 inhibitor: 0%

How did COc1cccc(C2=NCCc3cc4c(cc32)OCO4)c1OC do in these assays?
RORgamma inh: -17%; FBPA coupling cs: -1; TrxR1 substrate: -6%; Gal4-VP16 FLuc: -9%; rTrxR1 inhibitor: 3%

What do the screens show for `CCCCC(=O)NC(=S)Nc1cccc(NC(=O)c2ccco2)c1`?
RORgamma inh: inconclusive; FBPA coupling cs: 2; TrxR1 substrate: 1%; GALK inh: -1%; Gal4-VP16 FLuc: 16µM*; rTrxR1 inhibitor: 8.9µM*

What do the screens show for `COc1ccc(CNC(=O)c2ccccc2SCC(=O)N2CCCC2)cc1OC`?
TrxR1 substrate: -2%[57.1 µM]; rTrxR1 inhibitor: -1%[57.1 µM]

What do the screens show for `CC(NC(=O)C1CCC1)c1ccc(Cl)cc1` (stereo not given)?
RORgamma inh: 24%; FBPA coupling cs: 0; TrxR1 substrate: 2%; GALK inh: 0%; Gal4-VP16 FLuc: 1%; rTrxR1 inhibitor: 3%

What do the screens show for `CCCCC(=O)O[C@@]1(C(=O)CO)C(C)CC2C3CCC4=CC(=O)C=C[C@@]4(C)[C@]3(F)C(O)C[C@]21C` (stereo not given in full)?
RORgamma inh: -36%; FBPA coupling cs: 0; Gal4-VP16 FLuc: -5%

How did CC1CCC/C(=N/Nc2nc3ccccc3s2)C1 (stereo not given) do in these assays?
RORgamma inh: 6.3µM*; FBPA coupling cs: 1; TrxR1 substrate: -8%; GALK inh: 11%; Gal4-VP16 FLuc: inconclusive; rTrxR1 inhibitor: 1%

Results for CN1CCN(c2cc(C(F)(F)F)nc(-c3ccccn3)n2)CC1 ?
RORgamma inh: -23%; FBPA coupling cs: 3; TrxR1 substrate: 4%; GALK inh: -3%; Gal4-VP16 FLuc: 6%; rTrxR1 inhibitor: 17%

Results for Cc1ccc(C(=O)NC(=S)Nc2cccc3c(C)cc(C)nc23)cc1 ?
RORgamma inh: 1µM*; FBPA coupling cs: -6; TrxR1 substrate: 3%; GALK inh: 3%; Gal4-VP16 FLuc: 4.5µM*; rTrxR1 inhibitor: 18%[0.457 µM]

What do the screens show for `COC(=O)C1=C(C)NC(=S)NC1c1ccc(OC(=O)c2ccco2)cc1` (stereo not given)?
RORgamma inh: -27%; FBPA coupling cs: 10; TrxR1 substrate: -8%[57.1 µM]; GALK inh: -3%; Gal4-VP16 FLuc: -1%; rTrxR1 inhibitor: 25%[57.1 µM]

What do the screens show for `CC(C)C[C@H](NC(=O)c1[nH]cnc1C(=O)N[C@H](C)c1ccccc1)C(=O)OCc1ccccc1`?
RORgamma inh: 6.3µM*; FBPA coupling cs: -9; TrxR1 substrate: -5%[57.1 µM]; GALK inh: -2%; Gal4-VP16 FLuc: 5µM*; rTrxR1 inhibitor: 27%[57.1 µM]

How did O=C(CCCc1nc(-c2ccccc2)no1)Nc1cccnc1 do in these assays?
RORgamma inh: -17%[10 µM]; FBPA coupling cs: -1; TrxR1 substrate: 2%[57.1 µM]; GALK inh: 3%; Gal4-VP16 FLuc: inconclusive; rTrxR1 inhibitor: -5%[57.1 µM]

Results for CC(=O)c1c(C)[nH]c(C(=O)Nc2ccc(S(=O)(=O)N(C)C)cc2)c1C ?
RORgamma inh: 0.22µM*; FBPA coupling cs: -2; TrxR1 substrate: 3%; GALK inh: 1%; Gal4-VP16 FLuc: 1%; rTrxR1 inhibitor: 11%

What do the screens show for `O=C1/C(=C/c2c[nH]c3ccccc23)CCC/C1=C\c1c[nH]c2ccccc12`?
RORgamma inh: 11µM*; FBPA coupling cs: -8; TrxR1 substrate: -3%; Gal4-VP16 FLuc: inconclusive; rTrxR1 inhibitor: -22%

How did CCOc1ccc(NC(=S)Nc2ccc(OC)cc2)cc1 do in these assays?
RORgamma inh: 7.9µM*; FBPA coupling cs: -5; TrxR1 substrate: -3%[57.1 µM]; GALK inh: 3%; Gal4-VP16 FLuc: inconclusive; rTrxR1 inhibitor: 12%[57.1 µM]

What do the screens show for `Cc1ccc[n+](C(C(=S)NCc2ccco2)=C([O-])c2ccccc2Cl)c1`?
TrxR1 substrate: -11%[57.1 µM]; rTrxR1 inhibitor: -1%[11.4 µM]
